Data taken from PubChem BioAssay.
Where “and” joins values, the source holds several entries; their conditions need not be identical. Identical values can stand only once. Calls of active or inactive are those of the source. Unless noted, no rule for the calls is given here.

Tests used:
[1] = HepG2 liver cancer cell viability effects, profiling panel, resazurin fluorescence, 24 h, PK04 Diversity Set (AID 1172); details: higher = more signal; also: test concentration not given here
[2] = basal S. cerevisiae growth modulation, no modifier, primary screen, OD600, strain BY4716, 24 h, basal condition (AID 1173); details: OD600, 24 h, higher = more signal, called active from +8 up or from −8 down
[3] = MM1S myeloma cell viability, profiling panel, resazurin fluorescence, basal, 24 h, PK04 Diversity Set (AID 1174); details: higher = more signal, called active from +8 up or from −8 down;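 also: MM1S multiple myeloma cell line; test concentration not given here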
[4] = molecular target: Dihydroorotate dehydrogenase (quinone), mitochondrial (Plasmodium falciparum (isolate 3D7)) (UniProt Q08210); test: PfDHODH enzyme inhibitors, primary screen, biochemical, C-terminal His tag, absorbance 600 nm (AID 1175); details: DCIP absorbance 600 nm, higher = more signal, called active from +8 up or from −8 down;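 also: recombinant parasite enzyme with a five histidine tag at its C terminus; test concentration not given here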
Sequence of Dihydroorotate dehydrogenase (quinone), mitochondrial (Plasmodium falciparum (isolate 3D7)) (Q08210 whole entry, looked up): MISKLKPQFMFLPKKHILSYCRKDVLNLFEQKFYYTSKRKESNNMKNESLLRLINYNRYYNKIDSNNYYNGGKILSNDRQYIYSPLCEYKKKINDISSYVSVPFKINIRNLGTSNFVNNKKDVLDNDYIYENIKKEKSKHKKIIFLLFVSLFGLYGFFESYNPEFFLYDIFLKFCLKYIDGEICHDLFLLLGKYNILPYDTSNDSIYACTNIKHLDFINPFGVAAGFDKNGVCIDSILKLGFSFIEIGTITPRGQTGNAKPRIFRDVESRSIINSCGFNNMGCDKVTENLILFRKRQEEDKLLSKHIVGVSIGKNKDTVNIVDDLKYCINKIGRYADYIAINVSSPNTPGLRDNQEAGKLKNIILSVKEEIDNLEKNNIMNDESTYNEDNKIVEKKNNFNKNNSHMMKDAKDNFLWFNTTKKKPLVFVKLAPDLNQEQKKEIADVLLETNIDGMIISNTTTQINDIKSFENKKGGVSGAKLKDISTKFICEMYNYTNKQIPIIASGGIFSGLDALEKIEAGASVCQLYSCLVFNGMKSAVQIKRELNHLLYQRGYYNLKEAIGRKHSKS

[5] = P. aeruginosa biofilm formation inhibitors, primary screen, strain PAO1, LB-PBS medium, absorbance 600 nm (AID 1176); also: test concentration not given here; details: P. aeruginosa PAO1 growth/biofilm, A600, 12 h; higher = more signal
[6] = S. cerevisiae RM11-1a growth modifiers, primary screen, strain RM11-1a, OD600, basal, 24 h (AID 1177); details: OD600, 24 h, higher = more signal, called active from +8 up or from −8 down;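 also: cultures grown under basal conditions with no added stressor; test concentration not given here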
[7] = E. coli acrAB mutant growth effects, primary screen, E. coli filamentation inducers, strain DRC39, OD650, 24 h (AID 1178); details: higher = more signal, called active from +8 up or from −8 down;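 also: growth measured as culture turbidity by optical density at 650 nm; test concentration not given here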
[8] = E. coli acrAB mutant growth effects, primary screen, E. coli filamentation inducers, strain DRC39, OD650, 48 h (AID 1179);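 also: screen aims at cell division blockers that make cells filament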; details: E. coli DRC39 delta-acrAB growth, higher = more signal, called active from +8 up or from −8 down
[9] = RPMI8226 myeloma cell viability, profiling panel, resazurin fluorescence, basal, 24 h, PK04 Diversity Set (AID 1180); details: higher = more signal;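 also: RPMI8826 multiple myeloma cell line at 5000 cells per well; test concentration not given here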
[10] = molecular target: E3 ubiquitin-protein ligase XIAP (Homo sapiens) (UniProt P98170); test: XIAP binders, primary screen, biophysical, small-molecule microarray, fluorescence 635 nm (AID 1181); details: small-molecule microarray binding, higher = more signal;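 also: score merges 667 nm emission and signal to noise over triplicate slides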
Sequence of E3 ubiquitin-protein ligase XIAP (Homo sapiens) (P98170 whole entry, looked up): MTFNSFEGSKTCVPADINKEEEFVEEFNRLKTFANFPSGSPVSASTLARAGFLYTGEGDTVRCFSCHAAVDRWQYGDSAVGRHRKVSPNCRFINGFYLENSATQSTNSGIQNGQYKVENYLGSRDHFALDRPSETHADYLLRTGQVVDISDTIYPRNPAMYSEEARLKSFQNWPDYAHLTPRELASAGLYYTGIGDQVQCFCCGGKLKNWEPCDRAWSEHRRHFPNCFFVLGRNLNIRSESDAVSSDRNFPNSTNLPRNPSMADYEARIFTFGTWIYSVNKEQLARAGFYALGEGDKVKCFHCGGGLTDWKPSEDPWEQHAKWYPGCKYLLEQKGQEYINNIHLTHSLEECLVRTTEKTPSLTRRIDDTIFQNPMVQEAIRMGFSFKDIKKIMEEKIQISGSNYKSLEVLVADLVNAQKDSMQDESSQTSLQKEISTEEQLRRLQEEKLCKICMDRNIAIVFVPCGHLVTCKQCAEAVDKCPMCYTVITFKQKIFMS

SMILES	z-score [1]	z-score [2]	z-score [3]	composite z-score [4]	z-score [5]	z-score [6]	z-score [7]	z-score [8]	z-score [9]	composite z-score [10]
C=CCN(CCCCC)C(=O)C1N(CCCCCCO)C(=O)C2C(C(=O)O)C3C=CC21O3 (stereo not given)	-0.382 and -0.569	-0.0594 (inactive) and -0.411 (inactive)	-0.847 (inactive) and -0.718 (inactive)	0.0615 (inactive) and -0.082 (inactive)	0.0809 (inactive) and -0.966 (inactive)	-0.42 (inactive) and -0.52 (inactive)	0.554 (inactive) and -0.272 (inactive)	0.44 (inactive) and -0.188 (inactive)	-0.772 and -0.735	-0.152 and 0.0785
COC(=O)[C@@]1(Cc2ccc(F)cc2)[C@H]2c3cc(C(=O)N4CCCC4)n(Cc4c(CO)[nH]cc(C)c4=O)c3C[C@H]2CN1C(=O)c1ccccc1	-0.605 and 1.06	1.61 (inactive) and 2.35 (inactive)	-1.14 (inactive) and -0.131 (inactive)	0.0634 (inactive) and 0.524 (inactive)	1.38 (inactive) and 0.895 (inactive)	1.33 (inactive) and 1.72 (inactive)	-0.573 (inactive) and -0.476 (inactive)	-0.104 (inactive) and -0.339 (inactive)	-1.14 and -1.39	0.221 and 0.0726
COC(=O)C1=C(C)N(Cc2ccccc2)C2=C(C(C)=O)[C@H](c3ccccc3)[C@@](O)(C(=O)OC)C(=O)N2[C@@H]1c1ccccc1	1.38 and 0.559	-2.41 (inactive) and -3.21 (inactive)	1.07 (inactive) and 0.983 (inactive)	0.523 (inactive) and -1.82 (inactive)	1.08 (inactive)	-0.107 (inactive) and -3.5 (inactive)	1.32 (inactive) and 0.552 (inactive)	0.972 (inactive) and -1.35 (inactive)	1.27 and 0.0662	0.0177 and -0.244
C=C[C@H](OC)[C@@H](O)c1ccc(OCCO)cc1	-0.843 and 0.501	-0.43 (inactive) and -1.55 (inactive)	-0.887 (inactive) and 0.51 (inactive)	-0.0113 (inactive) and -0.134 (inactive)	0.0123 (inactive) and 1.37 (inactive)	0.952 (inactive) and -0.0987 (inactive)	-0.258 (inactive) and 1.78 (inactive)	-0.366 (inactive) and 1.8 (inactive)	-1.28 and 1.05	-0.206 and -0.352
O=c1n(-c2ccccc2)c(=O)n2n1CC[C@@H]1C(=NOC[C@@H](O)COCc3ccco3)[C@H]3O[C@H]3[C@@H](O)[C@@H]12	-0.618 and -0.581	-0.428 (inactive) and 0.804 (inactive)	0.467 (inactive) and -0.453 (inactive)	-2.79 (inactive) and 0.389 (inactive)	0.413 (inactive) and -0.455 (inactive)	-0.37 (inactive) and 0.962 (inactive)	-0.417 (inactive) and 0.0343 (inactive)	-0.802 (inactive) and -0.756 (inactive)	0.0942 and -0.433	-0.0085 and -0.434
CO[C@H]1COC(=O)[C@H](C)NC(=O)CC=C[C@@H](C)[C@H](OC)COC(=O)CC=C[C@@H]1C	0.322	0.278 (inactive)	0.845 (inactive)	0.804 (inactive)	-0.519 (inactive)	1.18 (inactive)	0.901 (inactive)	-0.959 (inactive)	0.636	0.234
Cc1ccc(S(=O)(=O)N[C@H]2COC(=O)[C@@H](Cc3ccccc3)NC(=O)[C@@H](C)COC(=O)CC=C[C@@H]2C)cc1	0.328 and 0.224	-0.207 (inactive) and -0.631 (inactive)	0.0731 (inactive) and -0.209 (inactive)	-0.395 (inactive) and -0.412 (inactive)	-0.814 (inactive) and -0.479 (inactive)	0.0658 (inactive) and 0.0386 (inactive)	0.046 (inactive) and -0.0139 (inactive)	-0.479 (inactive) and 0.385 (inactive)	0.0023 and 0.238	-0.259 and -0.469
C=CCN(C(=O)C1N(CCOCCO)C(=O)C2C(C(=O)O)C3C=CC21O3)C(C)(C)C (stereo not given)	0.0542 and -0.741	-0.0565 (inactive) and 0.494 (inactive)	-0.2 (inactive) and -1.16 (inactive)	0.256 (inactive) and 1.36 (inactive)	-0.0558 (inactive) and 0.578 (inactive)	-0.0478 (inactive) and -0.166 (inactive)	-0.335 (inactive) and -0.685 (inactive)	-0.664 (inactive) and -0.923 (inactive)	-0.244 and -1.69	0.0009 and -0.0369
COC(=O)C1=C(C)N(Cc2ccccc2)[C@]23O[C@](C(=O)OC)(C(=O)N2[C@@H]1c1ccccc1)[C@H]1CCCC(=O)[C@H]13	-0.483 and -0.852	-2.15 (inactive) and -0.0243 (inactive)	0.167 (inactive) and 0.867 (inactive)	0.149 (inactive) and -3.24 (inactive)	0.39 (inactive) and -0.692 (inactive)	-0.186 (inactive) and -0.402 (inactive)	-0.321 (inactive) and -1.18 (inactive)	-0.204 (inactive) and -1.38 (inactive)	-0.327 and -0.466	0.0548 and -0.16
COC(=O)C1=C(C)N(Cc2ccccc2)[C@]23O[C@](C(=O)OC)(C(=O)N2[C@@H]1c1ccccc1)[C@@H](C(=O)OC)[C@H]3C(=O)OC	0.348 and -0.761	0.583 (inactive) and -0.704 (inactive)	0.409 (inactive) and -0.59 (inactive)	0.466 (inactive) and -0.412 (inactive)	0.177 (inactive) and 0.241 (inactive)	1.62 (inactive) and 0.72 (inactive)	0.148 (inactive) and 0.72 (inactive)	0.165 (inactive) and 0.532 (inactive)	0.537 and -0.332	-0.17 and -0.219
CC(CO)N1C(=O)[C@@H]2C3C(=O)OCCC=C[C@H]3OC23C=CCN(Cn2nnc4ccccc42)C(=O)[C@@H]13 (stereo not given in full)	0.576 and 0.999	0.771 (inactive) and 0.283 (inactive)	-0.415 (inactive) and -0.0046 (inactive)	-4.99 (inactive) and -0.478 (inactive)	0.55 (inactive) and 0.798 (inactive)	1.07 (inactive) and -0.995 (inactive)	-0.125 (inactive) and 0.0633 (inactive)	-0.214 (inactive) and -0.099 (inactive)	0.0489 and -0.178	-0.0448 and -0.21
C=CCN(Cc1ccccc1)C(=O)C1N(C(C)(C)CO)C(=O)C2C(C(=O)O)C3C=CC21O3 (stereo not given)	-0.767 and 0.937	0.424 (inactive) and -0.874 (inactive)	-0.796 (inactive) and 0.0609 (inactive)	1.25 (inactive) and 0.316 (inactive)	-0.112 (inactive) and -0.193 (inactive)	-1.32 (inactive) and -0.417 (inactive)	-0.0429 (inactive) and 0.296 (inactive)	-0.0639 (inactive) and 0.0039 (inactive)	-0.699 and 0.447	0.0322 and -0.328
C=CCN(CCCC)C(=O)C(c1cccs1)N(C(=O)/C=C\C(=O)O)c1c(Cl)cccc1CO (stereo not given)	0.766 and 0.197	0.405 (inactive) and -0.407 (inactive)	-1.21 (inactive) and -0.193 (inactive)	0.005 (inactive) and 0.0035 (inactive)	0.991 (inactive) and 0.922 (inactive)	0.201 (inactive) and 0.0171 (inactive)	0.591 (inactive) and 0.408 (inactive)	0.339 (inactive) and 0.354 (inactive)	-0.101 and -0.108	-0.0857 and -0.0807
C=C[C@@H](C)[C@H](O)c1ccc(O)c2ccccc12	0.127 and 0.0729	-8.76 (active) and -8.55 (active)	-0.683 (inactive) and -0.737 (inactive)	-0.94 (inactive) and -0.709 (inactive)	0.483 (inactive) and 0.79 (inactive)	-0.638 (inactive) and -0.599 (inactive)	0.479 (inactive) and 0.435 (inactive)	0.008 (inactive) and 0.189 (inactive)	-0.861 and -0.602	-0.0893 and 0.0773
COC(=O)C1=C(C)N(Cc2ccccc2)C2=C(C(=O)c3ccccc3)[C@H](c3ccccc3)[C@@](O)(C(=O)OC)C(=O)N2[C@@H]1c1ccccc1	0.291 and 0.302	-1.07 (inactive) and -0.683 (inactive)	-1.34 (inactive) and -0.716 (inactive)	0.382 (inactive) and -0.214 (inactive)	0.875 (inactive) and -0.0538 (inactive)	1.27 (inactive) and 0.504 (inactive)	1.17 (inactive) and 0.312 (inactive)	0.592 (inactive) and 0.607 (inactive)	-0.56 and -0.7	0.0399 and -0.0118
COC(=O)C1=C(C)N(Cc2ccccc2)C2=C(C(C)=O)C[C@@](O)(C(=O)OC)C(=O)N2[C@@H]1c1ccccc1	0.5 and 0.54	-1.89 (inactive) and -2.55 (inactive)	-1.51 (inactive) and 0.956 (inactive)	-0.557 (inactive) and -0.986 (inactive)	0.781 (inactive)	-1.29 (inactive) and -2.02 (inactive)	-0.0507 (inactive) and 0.915 (inactive)	0.0063 (inactive) and -1.49 (inactive)	1.28 and 0.192	0.215 and -0.005
C=CCN(C(=O)C(c1cccs1)N(C(=O)/C=C\C(=O)O)C(C)(C)CO)C(C)(C)C (stereo not given)	-0.432 and -0.115	-1.64 (inactive) and -0.838 (inactive)	0.626 (inactive) and 0.391 (inactive)	-0.98 (inactive) and -0.499 (inactive)	0.454 (inactive) and -0.0837 (inactive)	-1.86 (inactive) and -1.72 (inactive)	1.97 (inactive) and 0.291 (inactive)	2.07 (inactive) and 0.946 (inactive)	0.356 and 0.366	-0.0669 and 0.0153
